# Results published in PubChem BioAssay (Tox21).
# Where “and” joins values, the source holds several entries; their conditions need not be identical. Equal values may be shown once. Results filed as inconclusive are left out. Where a call stands in place of a potency, no number is given. Calls of active or inactive are those of the source. The call rests on the fitted dose curve; in most records, active means well fitted inhibition curve with a large enough effect in the repeat runs; inconclusive means weak or mixed curves; inactive means no such curve, though single readings can be large or run the other way.
# Assay: qHTS assay to identify small molecule antagonists of the thyroid receptor (TR) signaling pathway (AID 743065); further: nearly all actives have a fitted effect of over 55% in size
# Settings: GH3.TRE-Luc, T3-stimulated luciferase inhibition, 23.5 h; series mostly up to 70.3 µM
# Excerpt: U.S. Tox21 Program National Center for Advancing Translational Sciences [NCATS] NIH Chemical Genomics Center [NCGC] U.S. Environmental Protection Agency [EPA] National Institutes of Environmental Health Sciences [NIEHS] National Toxicology Program [NTP] U.S. Food and Drug Administration [FDA] Tox21 Assay Overview: Thyroid receptor (TR), a nuclear hormone receptor, plays an important role in development, proliferation, differentiation, metabolism, brain function, and cardiovascular system. […] To profile the Tox21 10K compound library in TR signaling, a cell-based GH3-TRE-Luc assay (GH3.TRE-Luc cell line, developed by the laboratory of Dr. Albertinka J. Murk, Wageningen University) was used to measure the inhibition of TR. GH3 (rat pituitary tumor) cells stably expressing a TR activity sensor consisting of two TR response elements and a luciferase reporter gene.
# Tox21 Assay Protocol Summary: GH3.TRE-Luc cells were dispensed at 1500 cells/4 uL/well into 1536-well white solid bottom plates using a Multidrop Combi dispenser (Thermo Fisher Scientific Inc., Waltham, MA). After the assay plates were incubated at 37 C for 4 hours, 23 nL of library compound or DMSO controls was transferred to the assay plates by a pintool station (Kalypsys, San Diego, CA), followed by addition of 1 ul of T3 (1 nM, final concentration in the wells) to stimulate TR transactivation. The assay plates were incubated at 37 C for 23.5 h, and then 1 uL of CellTiter-Fluor reagent (Promega, Madision, WI) of measuring cytotoxicity was added to each well using a Bioraptr Flying Reagent Dispenser (FRD) workstation (Beckman Coulter, Indianapolis, IN, USA). The plates were incubated at 37 C and 5% CO2 for additional 30 min, and fluorescence intensity was measured by a ViewLux plate reader (PerkinElmer, Shelton, CT). For measuring luciferase reporter gene activity, 4 uL of ONE-Glo Luciferase Assay reagent (Promega) was added to each well using a Bioraptr FRD (Beckman Coulter), followed by 30 min incubation at room temperature. The luminescence intensity of plates was recorded by a ViewLux plate reader (PerkinElmer, Shelton, CT).
# Potency means the concentration at half of the fitted maximal effect.
SMILES,Potency,"activity, negative = inhibition"
Cc1ccc(S(=O)(=O)NC(=O)NC2CCCC2)cc1,inactive,
CC(=O)Oc1cccc2c1C(=O)c1c(OC(C)=O)cc(C(=O)O)cc1C2=O,inactive,
Sc1nc(S)nc(S)n1,inactive,
O=C(OC1C[C@H]2CC[C@@H](C1)[N+]21CCCC1)C(O)(c1ccccc1)c1ccccc1 (stereo not given in full),inactive,
O=c1[nH][nH]c2ccccc12,inactive,
CC(C)(C(=O)O)c1ccc(C(O)CCCN2CCC(C(O)(c3ccccc3)c3ccccc3)CC2)cc1 (stereo not given),inactive,
O=c1c2ccccc2oc2ccccc12,inactive,
O=C(Nc1ccccc1)c1cc([N+](=O)[O-])ccc1Cl,61.1 µM (active),
O=[N+]([O-])c1ccccc1CCO,inactive,
CC(=O)OCC(=O)[C@@]1(O)CC[C@H]2[C@@H]3CCC4=CC(=O)C=C[C@]4(C)[C@@]3(F)[C@@H](O)C[C@@]21C,inactive,
C[Si](C)(C)O[Si](C)(C)O[Si](C)(C)C,inactive,
Cc1cc(SC2=C(O)C[C@@](CCc3ccc(N)cc3)(C(C)C)OC2=O)c(C(C)(C)C)cc1CO,inactive,
O=C(c1ccc(Cl)cc1)c1ccc(Cl)cc1,inactive,
O=C(O)COCC(=O)O,inactive,
O=C(Cl)c1cc(Cl)cc(Cl)c1,inactive,
CC(CN=Cc1ccccc1O)N=Cc1ccccc1O (stereo not given),inactive,
CC(C)=CCC/C(C)=C/C=N/O,inactive,
Cc1cc(N)n(-c2ccccc2)n1,inactive,
NC(=O)c1ccccc1C(N)=O,inactive,
O=C(O)c1cccc(C(=O)O)c1C(=O)O,inactive,

SMILES,Potency,"activity, negative = inhibition"
O=C(NC1CCN(CCc2c[nH]c3ccccc23)CC1)c1ccccc1,26.6 µM (active),
Cc1nc(C)c(C)nc1C,inactive,
O=C1c2ccccc2C(=O)c2c1ccc(O)c2O,inactive,
CCn1nc(Cc2ccccc2)cc1C1CCN(C[C@H]2C[C@H](N(C)[C@@H](C(=O)O)C(C)C)C[C@@H]2c2cccc(F)c2)CC1,61.1 µM (active),
CCCCCCCCCCCCN1CCOCC1,inactive,
CCCCOC(=O)C(C)Oc1ccc(Oc2ccc(C(F)(F)F)cn2)cc1 (stereo not given),inactive,
O=C(OCCCCCOC(=O)c1ccccc1)c1ccccc1,inactive,
C=CC(C)(O)CC/C=C(/C)CCC=C(C)C (stereo not given),inactive,
CC(C)C[C@H](NC(=O)[C@H](Cc1ccccc1)NC(=O)c1cnccn1)B(O)O,23.7 nM (active) and 16.8 nM (active),
O=C(Nc1ccc2c(c1)Cc1ccccc1-2)C(F)(F)F,inactive,
CC(C)Oc1ccccc1O,inactive,
CC(C)CCCCCCCOC(=O)c1ccc(C(=O)OCCCCCCCC(C)C)c(C(=O)OCCCCCCCC(C)C)c1,inactive,
Cc1cc(C)n(CO)n1,inactive,
O=C(O)c1ccc2cc(O)ccc2c1,inactive,
C=CC(=O)NC(C)(C)C,inactive,
CS(C)=O,inactive,
C1=COCCC1,inactive,
O=C(O)CCc1nc2ccccc2[nH]1,inactive,
Cc1cc(C)c(C)c(O)c1,inactive,
COC=O,,9.66% [at 8.44 µM] (inactive)
